biological target: Solute carrier family 2, facilitated glucose transporter member 1 (Homo sapiens) (UniProt P11166); test: ST_JUDE_LEISH: Cytotoxicity at 2uM final concentration against transgenic Leishmania Mexicana promastigotes LmGLUT1 that are glucose transport deficient and complemented with the human glucose transporter GLUT1. Activity is measured by DNA content using SYBR green in vitro; assay type: functional
Sequence (P11166 whole entry): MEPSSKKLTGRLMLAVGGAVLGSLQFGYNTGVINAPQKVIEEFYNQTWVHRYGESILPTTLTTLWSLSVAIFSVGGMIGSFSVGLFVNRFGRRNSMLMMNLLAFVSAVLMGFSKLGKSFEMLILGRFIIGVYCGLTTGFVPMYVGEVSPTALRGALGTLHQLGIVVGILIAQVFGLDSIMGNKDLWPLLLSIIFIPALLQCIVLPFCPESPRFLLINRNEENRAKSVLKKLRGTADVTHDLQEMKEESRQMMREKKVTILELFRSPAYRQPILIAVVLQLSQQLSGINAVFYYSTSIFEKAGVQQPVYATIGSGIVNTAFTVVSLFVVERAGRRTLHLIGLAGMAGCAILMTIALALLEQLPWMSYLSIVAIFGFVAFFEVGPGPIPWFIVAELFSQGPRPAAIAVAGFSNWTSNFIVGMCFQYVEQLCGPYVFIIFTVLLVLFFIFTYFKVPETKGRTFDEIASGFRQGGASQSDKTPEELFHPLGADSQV

First: CCC[C@@H]([C@@H](CC1CCCCC1)C(=O)N[C@H](C(=O)Nc1nccs1)C(C)(C)SC)N(O)C=O
Second: O=C(N[C@@H](CC1CCCCC1)C(=O)NC1CCCc2ccccc21)c1ccc(O)c(-c2cccc(C(F)(F)F)c2)c1 (stereo not given in full)
The inhibition of the first is higher: 9.33% for the first, 4.07% for the second.

First: Cc1cc(Nc2ccnc(-c3ccc(Cl)cc3)n2)ccn1
Second: COc1ccc(-c2ncnc(C(F)(F)F)c2-c2ccc(Cl)cc2)c(O)c1
The inhibition of the first is higher: 7.95% for the first, 3.19% for the second.

First: CC(C)(CNCc1ccc(F)c(F)c1)c1nc(-c2ccc(Cl)c(O)c2)c(-c2ccncc2)[nH]1
Second: COC(=O)c1cccc(CNCc2cccc(-c3ccc(-c4nc5cc(C(F)(F)F)ccc5[nH]4)cc3)c2)c1
The inhibition of the first is higher: 2.43% for the first, 2.29% for the second.

Compared with `CCn1c(SC)nnc1C1CCCN(CC(=O)Nc2nc3ccc(OC)cc3s2)C1` (stereo not given), `CCc1ccc(-n2c(=O)c3cccnc3n2CC(=O)NC2CCCC2)cc1` is lower in inhibition: 4.48% for the first, 1.13% for the second.

Compared with `CC(O)C1CCCCN1C(=O)c1cccc(-c2cccc(-c3nc4cc(C(F)(F)F)ccc4[nH]3)c2)c1` (stereo not given), `CN1CCN(CC(=O)Nc2cccc(-c3cccc(-c4nc5ccccc5[nH]4)c3)c2)CC1` is lower in inhibition: -0.23% for the first, -0.57% for the second.

First: O=c1cc(NCCCNCc2cc(C(F)(F)F)ccc2Cl)[nH]c2ccccc12
Second: CNc1ccc(CNCc2ccc(-c3ccc(-c4nc5cc(C(F)(F)F)ccc5[nH]4)cc3)cc2)cc1
The inhibition of the first is lower: -0.91% for the first, 0.54% for the second.

Going from `Cc1noc(=O)c2ccc(NC(=O)C(O)(CSc3ccccc3)CC(C)C)cc12` (stereo not given) to `Cc1ccc(-c2noc(=O)n2CC(=O)Nc2ccccc2-c2ccccc2)cc1`, the inhibition falls from 6.92% to 0.59%.

Compared with `CN(C)CCCN1CCN(C(=O)c2cccc(-c3noc(C(F)(F)F)n3)c2)CC1`, `CCc1cccc(NC(=O)c2ccc(CN3CCCN(CC4CCCCC4)CC3)cc2)c1` is higher in inhibition: 2.61% for the first, 10.3% for the second.

Compared with `COC(=O)c1ccc(Nc2nccc(Nc3ccc(Oc4ccccc4)cc3)n2)cc1`, `COCCNCc1cccc(-c2ccc3c(Nc4ccc(Oc5cccnc5)cc4)ccnc3c2)c1` is lower in inhibition: 5.22% for the first, 1.93% for the second.

Going from `N=C(N)Nc1nc(-c2cccc(NC(=O)NCc3cccc4ccccc34)c2)cs1` to `O=C(Nc1cccc(-c2nc3ccccc3[nH]2)c1)c1ccc(-c2cccc([N+](=O)[O-])c2)o1`, the inhibition rises from 1.1% to 4.88%.

Compared with `O=C(COc1cnc2ccccc2n1)Nc1ccccc1Sc1ccc(Cl)cc1`, `c1ccc2c(NCCc3c[nH]cn3)c3ccccc3nc2c1` is lower in inhibition: 4.91% for the first, 0.58% for the second.

Going from `Cc1cc(=NN=CC=Cc2ccccc2)c2ccc(F)cc2[nH]1` to `COc1ccc2c(NN=Cc3cccc(F)c3)ccnc2c1`, the inhibition rises from -1.45% to 2.99%.

Going from `O=C(Nc1cc(F)c(F)c(-c2cccnc2)c1)N1CCc2cc(Cl)c(Cl)cc21` to `Fc1cc(Cl)ccc1Nc1ccnc2cc(-c3ccc(CN4CCNCC4)o3)ccc12`, the inhibition rises from 0.67% to 1.02%.

First: CCOC(=O)c1ccc(OCCOc2ccccc2)cc1
Second: COc1ccc(CCCCN2C(=O)C(c3ccccc3)(c3ccccc3)N=C2N)cc1
The inhibition of the first is lower: -0.36% for the first, 3.36% for the second.

Going from `Cc1ccc(Nc2ccnc3cc(-c4nccs4)ccc23)cc1C(O)c1ccccc1` (stereo not given) to `c1ccc(Oc2ccc(Nc3ccnc4cc(-c5cccc(CN6CCOCC6)c5)ccc34)cc2)cc1`, the inhibition falls from 3.59% to -0.77%.

Going from `CN1CCN(c2ccc(Nc3c(C(N)=O)cnc4cc(-c5ccoc5)ccc34)cc2)CC1` to `Cc1ccoc1C(=O)Nc1ccc(-c2cccc(-c3nc4cccc(C)c4[nH]3)c2)cc1`, the inhibition falls from 15.1% to 2.21%.

First: COC(=O)c1cccc(NC(=O)NC2CCN(c3ccnc(Nc4cc(OC)c(OC)c(OC)c4)n3)C2)c1 (stereo not given)
Second: Cc1ccc(CN2CCN(Cc3cccc(NC(=O)c4ccc5ccccc5c4)c3)CC2)cc1C
The inhibition of the first is higher: 10.5% for the first, 1.24% for the second.

First: C=CCc1cc(Cc2cnc(N)nc2N)cc(CCC)c1O
Second: COCCn1c(Sc2ncnc3sccc23)nc2ccccc21
The inhibition of the first is lower: -0.63% for the first, 0.98% for the second.

Compared with `CCOc1ccc(NC(=O)c2ccc(CN3CCCN(Cc4cccc(O)c4)CC3)cc2)cc1`, `O=C(/C=C/c1ccccc1Cl)Nc1ccc(Br)c(OCCN2CCCCC2)c1` is lower in inhibition: 3.91% for the first, 2.43% for the second.

Compared with `N#Cc1ccc(-n2cc(C(=O)Nc3ccc4c(c3)CCN(C3CCC3)CC4)c(C(F)(F)F)n2)cc1`, `CC(C)C1C(=O)N(S(C)(=O)=O)C2CCN(C(=O)c3ccc(CN4CCCCC4)c([N+](=O)[O-])c3)C12` (stereo not given) is lower in inhibition: 7.01% for the first, 3.87% for the second.

biological target: Hexose transporter 1 (Plasmodium falciparum) (UniProt O97467); test: ST_JUDE_LEISH: Cytotoxicity at 2uM final concentration against transgenic Leishmania Mexicana promastigotes LmPfHT that are glucose transport deficient and complemented with the Plasmodium falciparum hexose transporter. Activity is measured by DNA content using SYBR green in vitro; assay type: functional

First: CCC[C@@H]([C@@H](CC1CCCCC1)C(=O)N[C@H](C(=O)Nc1nccs1)C(C)(C)SC)N(O)C=O
Second: O=C(N[C@@H](CC1CCCCC1)C(=O)NC1CCCc2ccccc21)c1ccc(O)c(-c2cccc(C(F)(F)F)c2)c1 (stereo not given in full)
The inhibition of the first is higher: 8.98% for the first, 1.73% for the second.

First: Cc1cc(Nc2ccnc(-c3ccc(Cl)cc3)n2)ccn1
Second: COc1ccc(-c2ncnc(C(F)(F)F)c2-c2ccc(Cl)cc2)c(O)c1
The inhibition of the first is higher: 8.43% for the first, 3.07% for the second.

Going from `CC(C)(CNCc1ccc(F)c(F)c1)c1nc(-c2ccc(Cl)c(O)c2)c(-c2ccncc2)[nH]1` to `COC(=O)c1cccc(CNCc2cccc(-c3ccc(-c4nc5cc(C(F)(F)F)ccc5[nH]4)cc3)c2)c1`, the inhibition rises from 0.25% to 3.53%.

Compared with `CCn1c(SC)nnc1C1CCCN(CC(=O)Nc2nc3ccc(OC)cc3s2)C1` (stereo not given), `CCc1ccc(-n2c(=O)c3cccnc3n2CC(=O)NC2CCCC2)cc1` is lower in inhibition: 3.27% for the first, -0.35% for the second.

Going from `CC(O)C1CCCCN1C(=O)c1cccc(-c2cccc(-c3nc4cc(C(F)(F)F)ccc4[nH]3)c2)c1` (stereo not given) to `CN1CCN(CC(=O)Nc2cccc(-c3cccc(-c4nc5ccccc5[nH]4)c3)c2)CC1`, the inhibition falls from 1.12% to -0.37%.

Compared with `O=c1cc(NCCCNCc2cc(C(F)(F)F)ccc2Cl)[nH]c2ccccc12`, `CNc1ccc(CNCc2ccc(-c3ccc(-c4nc5cc(C(F)(F)F)ccc5[nH]4)cc3)cc2)cc1` is lower in inhibition: 0.29% for the first, -1.86% for the second.

Compared with `Cc1noc(=O)c2ccc(NC(=O)C(O)(CSc3ccccc3)CC(C)C)cc12` (stereo not given), `Cc1ccc(-c2noc(=O)n2CC(=O)Nc2ccccc2-c2ccccc2)cc1` is lower in inhibition: 4.78% for the first, 0.52% for the second.

Compared with `CN(C)CCCN1CCN(C(=O)c2cccc(-c3noc(C(F)(F)F)n3)c2)CC1`, `CCc1cccc(NC(=O)c2ccc(CN3CCCN(CC4CCCCC4)CC3)cc2)c1` is higher in inhibition: 3.52% for the first, 10% for the second.

Compared with `COC(=O)c1ccc(Nc2nccc(Nc3ccc(Oc4ccccc4)cc3)n2)cc1`, `COCCNCc1cccc(-c2ccc3c(Nc4ccc(Oc5cccnc5)cc4)ccnc3c2)c1` is lower in inhibition: 9.95% for the first, 2.56% for the second.

Going from `N=C(N)Nc1nc(-c2cccc(NC(=O)NCc3cccc4ccccc34)c2)cs1` to `O=C(Nc1cccc(-c2nc3ccccc3[nH]2)c1)c1ccc(-c2cccc([N+](=O)[O-])c2)o1`, the inhibition rises from -0.38% to 5.59%.

Going from `O=C(COc1cnc2ccccc2n1)Nc1ccccc1Sc1ccc(Cl)cc1` to `c1ccc2c(NCCc3c[nH]cn3)c3ccccc3nc2c1`, the inhibition rises from 3.31% to 4.05%.

Compared with `Cc1cc(=NN=CC=Cc2ccccc2)c2ccc(F)cc2[nH]1`, `COc1ccc2c(NN=Cc3cccc(F)c3)ccnc2c1` is lower in inhibition: 2.91% for the first, 2.22% for the second.

Compared with `O=C(Nc1cc(F)c(F)c(-c2cccnc2)c1)N1CCc2cc(Cl)c(Cl)cc21`, `Fc1cc(Cl)ccc1Nc1ccnc2cc(-c3ccc(CN4CCNCC4)o3)ccc12` is higher in inhibition: -1.8% for the first, 1.16% for the second.

First: CCOC(=O)c1ccc(OCCOc2ccccc2)cc1
Second: COc1ccc(CCCCN2C(=O)C(c3ccccc3)(c3ccccc3)N=C2N)cc1
The inhibition of the first is lower: 1.04% for the first, 4.05% for the second.

Going from `Cc1ccc(Nc2ccnc3cc(-c4nccs4)ccc23)cc1C(O)c1ccccc1` (stereo not given) to `c1ccc(Oc2ccc(Nc3ccnc4cc(-c5cccc(CN6CCOCC6)c5)ccc34)cc2)cc1`, the inhibition falls from 2.96% to 0.67%.

Going from `CN1CCN(c2ccc(Nc3c(C(N)=O)cnc4cc(-c5ccoc5)ccc34)cc2)CC1` to `Cc1ccoc1C(=O)Nc1ccc(-c2cccc(-c3nc4cccc(C)c4[nH]3)c2)cc1`, the inhibition falls from 24.6% to 2.54%.

Going from `COC(=O)c1cccc(NC(=O)NC2CCN(c3ccnc(Nc4cc(OC)c(OC)c(OC)c4)n3)C2)c1` (stereo not given) to `Cc1ccc(CN2CCN(Cc3cccc(NC(=O)c4ccc5ccccc5c4)c3)CC2)cc1C`, the inhibition falls from 6.39% to 1.87%.

Going from `C=CCc1cc(Cc2cnc(N)nc2N)cc(CCC)c1O` to `COCCn1c(Sc2ncnc3sccc23)nc2ccccc21`, the inhibition rises from -0.27% to 2.13%.

Going from `CCOc1ccc(NC(=O)c2ccc(CN3CCCN(Cc4cccc(O)c4)CC3)cc2)cc1` to `O=C(/C=C/c1ccccc1Cl)Nc1ccc(Br)c(OCCN2CCCCC2)c1`, the inhibition falls from 3.89% to 2.16%.

First: N#Cc1ccc(-n2cc(C(=O)Nc3ccc4c(c3)CCN(C3CCC3)CC4)c(C(F)(F)F)n2)cc1
Second: CC(C)C1C(=O)N(S(C)(=O)=O)C2CCN(C(=O)c3ccc(CN4CCCCC4)c([N+](=O)[O-])c3)C12 (stereo not given)
The inhibition of the first is higher: 6.79% for the first, 4.49% for the second.

— ChEMBL document CHEMBL3433997, “St. Jude Leishmania screening dataset” (2016)
